# Sampled rows, rich in hits. Any-hit rate of the full collection: about 11%.
# HPGD block – blocks human HPGD enzyme activity; P15428; purified HPGD, NADH fluorescence kinetic, PGE2 substrate; Potency, µM, inactives show at the top dose activity change, negative = inhibition, usual class: inhibitors; hit rate 4.3% among 150,000; AID 894; active = well fitted inhibition curve with a large enough effect, not every such curve was filed as active; inconclusive = small, poorly fitted or top-dose-only effect, or another doubt; inactive = no such curve, though single readings can be large or run the other way; note: potency is the fitted concentration of half-maximal effect; % is set by controls: 0 for no effect and ±100 for the full control effect
# Target sequence (P15428 whole entry, looked up): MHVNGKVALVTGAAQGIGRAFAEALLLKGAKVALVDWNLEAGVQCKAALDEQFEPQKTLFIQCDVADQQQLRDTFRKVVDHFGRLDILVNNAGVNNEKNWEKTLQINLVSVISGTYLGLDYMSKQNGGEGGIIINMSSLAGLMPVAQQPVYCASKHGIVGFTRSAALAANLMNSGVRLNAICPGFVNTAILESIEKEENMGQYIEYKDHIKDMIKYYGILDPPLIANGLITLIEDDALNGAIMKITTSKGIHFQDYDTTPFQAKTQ
#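 20 nM HPGD preincubated 15 min at room temperature with compound in 50 mM Tris-HCl pH 8, 0.01% Tween 20. Started with 1 mM NAD+ and 30 uM prostaglandin E2; NADH fluorescence (360/450 nm) read 5 times over 30-s intervals, last minus first.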
# CBFb RUNX1 block – inhibitors of human CBF-beta and RUNX1 interaction | AlphaScreen CBFb-His/RUNX1-biotin binding, biochemical | Potency, µM (series often up to 59.8 µM), for inactives: at the top dose activity, negative = inhibition, hits mostly inhibitors | 230,000 tested, under 10 active; note: % of control where 0% means no effect
#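 AlphaScreen proximity signal reports loss of binding between His-tagged CBF-beta and biotin-labelled RUNX1, each at 30 nM. Proteins are pre-associated for 20 minutes, compounds added for 15 minutes, then beads for 90 minutes, all at ambient temperature.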
# PNC assembly inh – inhibitors of perinucleolar compartment assembly | PC3M PTB-GFP, PNC prevalence imaging, 16 h; hits give low values | activity change (PNC), negative = inhibition, % at 10 µM | hit rate 3.1% among 140,000 | AID 2417;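 active = readout at or below -70, meaning at least 70% loss of cells showing the perinucleolar compartment, a nuclear body marking cancer cells; inconclusive = readout between -30 and a set limit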;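 note: plate controls were DMSO wells for no effect and camptothecin positive control wells for full effect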
#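 PC3M cells stably expressing PTB-GFP, 750–1000 cells/well, treated 16 h at 37 °C with compound (23 nl of library stock), in duplicate. After paraformaldehyde fixation and Hoechst stain, imaged at 20x; PNC prevalence scored by image analysis.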
# HTT cytoprotect – cytoprotection in Huntington HTT-Q103 PC12 cell model | PC12 HTT-Q103 induced, cytoprotection, ATP luminescence, 40 h | Potency, µM (series often up to 56.4 µM), for inactives: cytoprotection (ATP increase), most hits filed as activators | hit rate 0.14% among 230,000 | AID 1471; note: potency is the fitted concentration of half-maximal effect; % of control where 0% means no effect; nearly all actives have a fitted effect of over 45% in size
#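 Readout: ATPlite luminescence (ATP level). Model: stable PC12, inducible Htt exon1 Q103-GFP. Inducer: tebufenozide, 100 nM final. Compounds: dose series. No G418 in medium.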
# ALDH1A1 inh – ALDH1A1 (human) enzyme inhibition; Purified ALDH1A1, NADH fluorescence, propionaldehyde substrate; Potency, µM (series often up to 75.3 µM), for inactives: top-dose activity, negative = inhibition, usual class: inhibitors; hit rate 7.3% among 220,000; AID 1030; active = well fitted inhibition curve with a large enough effect, not every such curve was filed as active; inconclusive = small, poorly fitted or top-dose-only effect, or another doubt; inactive = no such curve, though single readings can be large or run the other way;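 note: potency is the fitted concentration of half-maximal effect; plate controls were no enzyme wells and a reference inhibitor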
# HttQ103 aggreg – mutant huntingtin aggregation inhibition; PC12 HttQ103-GFP aggregates, Acumen cytometry, 40 h; Potency, µM (titrated, usually from 46.1 µM), for the others: top-dose activity change, negative = inhibition, most hits filed as inhibitors; hit rate 1.1% among 220,000; note: potency is the fitted concentration of half-maximal effect; % is set by controls: 0 for no effect and ±100 for the full control effect; nearly all actives have a fitted effect of over 60% in size
#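 Quantitative HTS on tebufenozide-induced (100 nM) PC12 cells stably expressing polyQ103 Huntingtin exon 1–GFP. Reduction of bright GFP aggregates, detected by laser scanning cytometry after lysis, identified actives across the titration.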
# The depositor's hits bear a star; ? = inconclusive; . = not tested or not shown; [ ] = remark or other dose. Unless noted, calls come from the whole dose curve; as a rule, active = well fitted curve in the direction sought with a large enough effect; inconclusive = small, poorly fitted or top-dose-only effect, or another doubt; inactive = no such curve, though single readings can be large; an effect the other way counts as inactive or inconclusive.
SMILES,HPGD block,CBFb RUNX1 block,PNC assembly inh,HTT cytoprotect,ALDH1A1 inh,HttQ103 aggreg
COc1ccc(C(=O)OCC(=O)NCC2CCCO2)cc1S(=O)(=O)N1CCCc2ccccc21 (stereo not drawn),.,7.8%,.,-20.8%,7.8%,14.5%[9.22 µM]
Cc1ccc(NC(=S)N(CCN(C)C)Cc2cc3cc(C)cc(C)c3[nH]c2=O)cc1,-4.3%,-16.0%,-116.4*,10.4%[10 µM],12.8%,?
O=[N+]([O-])c1ccc(O)c(/C=N/Nc2nc3ccccc3[nH]2)c1,-16.7%,.,-92.8*,-84.8%[10 µM],?,?
N#Cc1ccc(N2C(=O)[C@@H]3C(C(=O)c4ccc5ccccc5n4)=NN[C@@H]3C2=O)cc1,-19.9%,-3.0%,30.9,-0.6%[10 µM],7.94µM*,17.5%
COc1ccc(NCc2cc3cc(OC)ccc3[nH]c2=O)cc1,-17.3%,-15.2%,-22.2,-20.3%,8.91µM*,-7.6%
COc1ccc(NCc2cc3ccccc3[nH]c2=O)cc1,.,-20.1%,?,-13.3%,7.94µM*,0.0%
COc1ccccc1CCNC(=O)c1ccc(C)o1,8.91µM*,-0.8%,29.9,-17.3%,-2.0%,-6.5%
CN(Cc1ccncc1)C1CC(=O)N(c2ccc(F)cc2)C1=O (stereo not drawn),.,5.1%,.,-5.0%,17.8µM*,-10.3%[9.22 µM]
NC(N)=NCCC[C@@H](N)C(=O)O,2.7%,14.9%,.,-33.6%,4.3%,.
CCOc1ccc(CCNC(=O)C2CCN(S(=O)(=O)N3CCCCC3)CC2)cc1OCC,-3.3%,2.4%,83.7,.,?,-20.1%
CC(C)C(Nc1ncnc2c1oc1ccccc12)C(=O)O (stereo not drawn),.,8.2%,.,-6.7%[10 µM],7.4%,-24.9%[9.22 µM]
C=CCN1c2ccccc2[C@]23C[C@@H](C(=O)OC)N(C(=O)COCc4ccccc4)C2=NC(C(=O)OC)=C(C(=O)OC)[C@H]13,0.3%,7.0%[13.1 µM],.,-16.8%[10 µM],6.9%[13.5 µM],.
CC(=O)NCCNc1ccnc(-c2ccccc2C(F)(F)F)n1,.,.,.,7.0%,?,.
CCC(C)(C)NC(=O)CN(Cc1ccccc1Cl)C(=O)CCC(=O)Nc1cc(C)ccn1,.,1.8%,.,-45.5%[10 µM],14.1µM*,-31.5%[9.22 µM]
O=C(NNC(=S)NC1CCCCC1)c1cccs1,-26.4%,2.4%,27.0,32.6%[10 µM],2.4%,2.9%
c1ccc(-c2cnc(SCCN3CCOCC3)n2CC2CCCO2)cc1 (stereo not drawn),-7.8%,8.5%,-17.8,10.0%[10 µM],10µM*,1.8%
COc1cc(C=C2C(=O)c3ccccc3C2=O)ccc1O,.,-3.3%,.,-1.7%[10 µM],?,-14.8%[9.22 µM]
C/C(=N\NC(=O)c1cc(-c2cccs2)nc2ccccc12)c1ccccn1,.,?,.,-131.5%,?,0.891µM*
Cc1cc(/C=N/O)c(C)n1-c1cccc(Cl)c1,.,-1.3%,.,-36.1%,14.1µM*,6.2%
COc1ccc(/C=C/C(=O)OCC(=O)c2ccc3c(c2)NC(=O)CO3)cc1,.,5.7%,.,20.2%[10 µM],-1.0%,1.6%[9.22 µM]
Cc1ccc(CC(=O)NC(C)CCc2ccccc2)cc1 (stereo not drawn),-26.6%,1.6%,?,3.0%,-4.5%,11.7%
CC(=O)NS(=O)(=O)c1ccc(NC(=O)COc2ccc(C(=O)c3ccccc3)cc2)cc1,25.1µM*,-7.4%,-11.8,.,10µM*,-12.1%
C/C(=N\Nc1nc(C)c(C)s1)c1ccc([N+](=O)[O-])cc1,.,-18.6%,.,22.4%[10 µM],12.6µM*,3.2%
CCC(=O)NC(=S)Nc1ccc(NC(=S)NC(=O)c2ccc(C)cc2)cc1,.,-3.9%,.,39.4%,-9.6%,29.9%
CS(=O)(=O)N1CCN(CC2CC3C=CC2C3)CC1 (stereo not drawn),0.6%,-1.5%,-89.4*,1.1%[10 µM],-4.1%,-2.2%
